Source: PubChem BioAssay AID504401 (The Scripps Research Institute Molecular Screening Center, 2011)
Values without a mark were called inactive. How the calls were made is not given here.

Tested on: Imidazoline I2
Assay: CYP450 and receptor off-target profile – biochemical, Ricerca HitProfilingScreen, selectivity assay for GPR7 antagonist project, late-stage follow-up (AID 504401)
Conditions: Ricerca radioligand binding and CYP450 panel, central, at 10 µM, hits give high values

COc1ccc(Oc2c(Cl)cnn(-c3cc(C)cc(C)c3)c2=O)cc1 was tested. Which inhibition did it give?
Its inhibition is 22%.
